This is an account of results in PMC4336329 (PLoS ONE, 2015).

The whole screen tested about 310,000 compounds, of which about 14,000 (4.5%) showed an effect of 50% or more. Effects have a minus sign here. The sample as a whole holds a higher share of strong results than the screen did.
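Further: peak tail current of the secondary pulse compared with the same well before compound.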

Sequence of human ether-à-go-go-related gene (hERG) potassium channel (Q12809 whole entry, looked up): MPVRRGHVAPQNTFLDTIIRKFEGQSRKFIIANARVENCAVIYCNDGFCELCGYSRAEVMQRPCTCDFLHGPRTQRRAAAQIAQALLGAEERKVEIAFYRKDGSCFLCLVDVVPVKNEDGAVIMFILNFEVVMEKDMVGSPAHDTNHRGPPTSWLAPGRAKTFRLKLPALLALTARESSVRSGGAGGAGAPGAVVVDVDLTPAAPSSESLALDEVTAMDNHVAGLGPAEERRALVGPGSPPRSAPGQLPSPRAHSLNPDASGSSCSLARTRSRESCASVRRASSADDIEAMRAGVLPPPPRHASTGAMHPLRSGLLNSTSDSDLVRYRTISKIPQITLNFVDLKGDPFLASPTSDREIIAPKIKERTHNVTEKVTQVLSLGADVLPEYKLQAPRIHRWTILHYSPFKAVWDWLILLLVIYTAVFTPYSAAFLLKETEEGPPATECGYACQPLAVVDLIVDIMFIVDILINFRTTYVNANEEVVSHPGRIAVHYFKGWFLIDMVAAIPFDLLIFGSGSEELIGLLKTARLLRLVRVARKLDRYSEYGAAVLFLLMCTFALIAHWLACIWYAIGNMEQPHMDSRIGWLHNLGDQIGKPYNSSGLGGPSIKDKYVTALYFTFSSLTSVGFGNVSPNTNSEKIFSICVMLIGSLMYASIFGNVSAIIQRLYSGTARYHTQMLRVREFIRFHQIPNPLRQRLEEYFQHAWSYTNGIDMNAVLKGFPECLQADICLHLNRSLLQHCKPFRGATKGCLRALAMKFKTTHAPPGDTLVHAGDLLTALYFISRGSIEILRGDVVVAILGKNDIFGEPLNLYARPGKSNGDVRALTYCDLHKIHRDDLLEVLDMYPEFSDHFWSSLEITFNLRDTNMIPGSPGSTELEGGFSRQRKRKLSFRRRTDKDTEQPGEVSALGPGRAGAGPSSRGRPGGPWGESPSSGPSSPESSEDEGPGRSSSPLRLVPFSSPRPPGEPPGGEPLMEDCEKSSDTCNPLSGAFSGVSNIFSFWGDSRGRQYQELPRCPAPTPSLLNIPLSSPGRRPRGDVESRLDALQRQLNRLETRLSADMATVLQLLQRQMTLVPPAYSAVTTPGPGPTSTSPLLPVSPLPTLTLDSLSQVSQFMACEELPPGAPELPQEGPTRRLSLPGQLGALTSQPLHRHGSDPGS

This experiment addresses human ether-à-go-go-related gene (hERG) potassium channel (human, UniProt Q12809). Put plainly: primary screen, population patch clamp on CHO cells stably expressing hERG; higher = less effect of the substance.
For the compound `CCN1CCN(c2ccc(NC(=O)C(C)C)cc2Cl)CC1`, the “hERG current change (%, negative = inhibition) at 10uM” value was determined as -20%.

Turning to `O=C(NC1CN2CCC1CC2)c1ccc(-c2ccc([N+](=O)[O-])cc2)o1` (stereo not shown), the “hERG current change (%, negative = inhibition) at 10uM” value is listed as -64%.

Consider `O=C(OCC(=O)N1CCN(C(=O)c2ccco2)CC1)c1ccc(Cl)c(Cl)c1`, for which the “hERG current change (%, negative = inhibition) at 10uM” value is -62.9%.

Consider `CC(C)n1cnc2cc(NCc3ccccc3O)ccc21`, for which the “hERG current change (%, negative = inhibition) at 10uM” value stood at 3.94%.

`COc1ccc(Cl)cc1Nc1cc(C)nc2ccccc12`: the “hERG current change (%, negative = inhibition) at 10uM” value was -73%.

Regarding `CCn1c2ccc(F)cc2c2nnc(SCCN3CCCCC3)nc21`, the “hERG current change (%, negative = inhibition) at 10uM” value is listed as -61%.

For the compound `Cc1ccc(COc2ccsc2C(=O)NNC(N)=S)cc1`, the “hERG current change (%, negative = inhibition) at 10uM” value stood at 19.9%.

In the case of `O=C(O)c1cccc(Cn2c(Cl)c(/C=N/NC(=O)c3ccccc3O)sc2=O)c1`, the “hERG current change (%, negative = inhibition) at 10uM” value was 12.6%.

Take `O=C(CN1CCC(C(=O)c2ccc3c(c2)OCCO3)CC1)Nc1ccccc1F`: the “hERG current change (%, negative = inhibition) at 10uM” value turned out to be -0.724%.

Take `O=C(CCc1ccncc1)N1CCCC(Nc2ccc(F)cc2)C1` (stereo not shown): the “hERG current change (%, negative = inhibition) at 10uM” value is reported as -13.9%.

Consider `CC(C)(C)C(=O)N1CCC(O)(CS(=O)(=O)c2ccc(Cl)c(Cl)c2)CC1`, for which the “hERG current change (%, negative = inhibition) at 10uM” value is -5.3%.

`Cc1ccc(N(C(=O)c2ccc3c(c2)OCO3)C2C=CS(=O)(=O)C2)cc1` (stereo not shown): the “hERG current change (%, negative = inhibition) at 10uM” value came to -29.7%.

`O=S(=O)(c1ccc(N2CCOCC2)c(Cl)c1)N1CCOCC1`: the “hERG current change (%, negative = inhibition) at 10uM” value was 15.5%.

Take `CC1(C)CC(O)CC(C)(C)N1CC(O)COCc1ccccc1` (stereo not shown): the “hERG current change (%, negative = inhibition) at 10uM” value is listed as 11.7%.

As for `CN(C)c1ccc(-c2nnc(SCC3CCCO3)n2C)cc1` (stereo not shown), the “hERG current change (%, negative = inhibition) at 10uM” value is recorded as 5.24%.

Consider `CNCC(O)CN(c1ccccc1)c1ccccc1` (stereo not shown), for which the “hERG current change (%, negative = inhibition) at 10uM” value is given as -39.8%.

Take `COc1cccc(CN2CC(C(=O)N3CCCC3)CCC2=O)c1` (stereo not shown): the “hERG current change (%, negative = inhibition) at 10uM” value was 19.4%.

For the compound `CCOc1ccc(OCC(=O)N2CCC3(CC2)CC(=O)c2ccccc2O3)cc1`, the “hERG current change (%, negative = inhibition) at 10uM” value is -94.6%.

With `CCN(CC)C(=O)c1ccc(NC(=O)c2cccc(C(F)(F)F)c2)cc1`, the “hERG current change (%, negative = inhibition) at 10uM” value was 4.47%.

Consider `Cc1cc(C)n2nc3nc(N4CCCC4)nc(-c4ccccc4)c3c2n1`, for which the “hERG current change (%, negative = inhibition) at 10uM” value is 7.37%.

Regarding `CN(C)CCCNc1ncnc2sc(-c3ccccc3)cc12.O=C(O)C(=O)O`, the “hERG current change (%, negative = inhibition) at 10uM” value was -60.2%.

For `O=C(N/N=C/c1ccc(Br)s1)c1cccc([N+](=O)[O-])c1`, the “hERG current change (%, negative = inhibition) at 10uM” value is reported as 12.2%.

For the compound `O=C(c1ccccc1)c1ccc(OCC(O)CNC2CCCc3ccccc32)cc1` (stereo not shown), the “hERG current change (%, negative = inhibition) at 10uM” value turned out to be -31.7%.

As to `CC1=C(C(=O)OCc2ccccc2)C(c2ccsc2)C(C#N)=C(N)O1` (stereo not shown), the “hERG current change (%, negative = inhibition) at 10uM” value was -6.93%.

With `Cc1ccsc1C(=O)C1CCCN(Cc2cccn2-c2ccc(Cl)cn2)C1` (stereo not shown), the “hERG current change (%, negative = inhibition) at 10uM” value is listed as -77.6%.

For `C/C(Cn1nc([N+](=O)[O-])cc1C)=N\NC(=O)COc1ccccc1[N+](=O)[O-]`, the “hERG current change (%, negative = inhibition) at 10uM” value stood at -17.4%.

Regarding `C#CCNC(=O)C1=C[C@@H](c2ccc(Br)cc2)C[C@@H](OCc2ccc(CO)cc2)O1`, the “hERG current change (%, negative = inhibition) at 10uM” value is recorded as 16.6%.

As for `CC(C)c1nc2c(s1)CCc1onc(-c3cccc([N+](=O)[O-])c3)c1-2`, the “hERG current change (%, negative = inhibition) at 10uM” value is listed as 16.4%.

Take `Cc1nn(-c2ccccc2)c(C)c1/C=N/NC(=O)c1cc(C(C)(C)C)[nH]n1`: the “hERG current change (%, negative = inhibition) at 10uM” value is listed as -9.72%.

As for `Fc1ccc(N2CCN(Cc3ccc4c(c3)OCO4)CC2)cc1`, the “hERG current change (%, negative = inhibition) at 10uM” value is reported as -51.3%.

Turning to `O=C(c1ccco1)N1CCN(Cc2c(Cl)cccc2Cl)CC1`, the “hERG current change (%, negative = inhibition) at 10uM” value worked out at -8.42%.

With `COc1ccc(CC(=O)NCc2nnc(SCc3ccc([N+](=O)[O-])cc3)n2C)cc1`, the “hERG current change (%, negative = inhibition) at 10uM” value is -63.6%.

Regarding `COc1ccccc1CNC(=O)CNC(=O)[C@@H]1Cc2ccccc2CN1`, the “hERG current change (%, negative = inhibition) at 10uM” value was 1.14%.

In the case of `CCOc1ccc2c(c1)C(c1cccs1)=NNC(c1cccnc1)=N2`, the “hERG current change (%, negative = inhibition) at 10uM” value is on record as -65.4%.

In the case of `Cc1ccc(NC(=O)[C@@H]2CCCN2S(=O)(=O)c2ccccc2C(F)(F)F)cc1S(=O)(=O)N1CCOCC1`, the “hERG current change (%, negative = inhibition) at 10uM” value was -21.4%.

Consider `CCOC(=O)N1CCc2c(sc(NC(=O)c3ccc(S(=O)(=O)N4CCCC4)cc3)c2C#N)C1`, for which the “hERG current change (%, negative = inhibition) at 10uM” value was 19.3%.

With `Cc1cccc(C)c1OCC(=O)Nc1ccc(N2CCOCC2)cc1`, the “hERG current change (%, negative = inhibition) at 10uM” value is reported as -4.13%.

In the case of `O=C(Nc1ccc(F)cc1F)C1CCN(S(=O)(=O)c2cccnc2)CC1`, the “hERG current change (%, negative = inhibition) at 10uM” value is on record as -1.85%.

For `CC(=O)NC(C)c1cc(Cl)c2ccccc2c1O` (stereo not shown), the “hERG current change (%, negative = inhibition) at 10uM” value is given as 1.04%.

As for `Cc1cc(=O)oc2cc(OCC(=O)N3CCN(C(=O)c4ccco4)CC3)ccc12.Cl`, the “hERG current change (%, negative = inhibition) at 10uM” value is reported as -32.6%.

As for `Cc1ccc(S(=O)(=O)NCCC(=O)N2CCN(c3cccc(Cl)c3)CC2)cc1C`, the “hERG current change (%, negative = inhibition) at 10uM” value is reported as 4.35%.

`O=C(NCC1CCCO1)c1cn(Cc2ccccc2)nc1-c1ccccc1` (stereo not shown): the “hERG current change (%, negative = inhibition) at 10uM” value was -0.0253%.

In the case of `COc1ccc(CNC(=O)C(c2ccco2)N(Cc2ccccc2)C(=O)Cc2cccs2)cc1` (stereo not shown), the “hERG current change (%, negative = inhibition) at 10uM” value was determined as 18%.

`O=C(NCC1CCCO1)c1ccc(CSCc2cccc(F)c2)o1` (stereo not shown): the “hERG current change (%, negative = inhibition) at 10uM” value was -7.59%.

For the compound `CCc1nnc(NC(=O)CSc2nnc(C(C)NC(=O)c3ccccc3)n2C)s1` (stereo not shown), the “hERG current change (%, negative = inhibition) at 10uM” value is 29.3%.

With `COc1cccc(OC)c1C(=O)Nc1ccc(CN2CCCCC2)cc1`, the “hERG current change (%, negative = inhibition) at 10uM” value is on record as 10.6%.

Consider `CCOc1ccccc1NC(=O)COC(=O)c1cc[n+]([O-])cc1`, for which the “hERG current change (%, negative = inhibition) at 10uM” value was 12.3%.

On to `Cc1cc(C(F)(F)F)c2sc(N)nc2n1`, for which the “hERG current change (%, negative = inhibition) at 10uM” value is recorded as 5.61%.

Regarding `Cc1c(C(=O)N2CCN(c3ccc(F)cc3)CC2)sc2ncnc(N3CCN(c4ccccn4)CC3)c12`, the “hERG current change (%, negative = inhibition) at 10uM” value is given as -65.1%.

For the compound `Cc1cccc2cc(CN(CCN(C)C)C(=S)Nc3ccccc3)c(=O)[nH]c12`, the “hERG current change (%, negative = inhibition) at 10uM” value is -24%.

For `C=CCc1c(C)nc(-c2ccccc2)nc1N/N=C(\C)c1ccc(N)cc1`, the “hERG current change (%, negative = inhibition) at 10uM” value was -0.357%.

For the compound `CCOC(=O)C1=C(COC(=O)CCOc2cc(C)ccc2C)NC(=O)NC1C` (stereo not shown), the “hERG current change (%, negative = inhibition) at 10uM” value is recorded as -26.5%.

As to `COCCNC(=O)COc1ccc(C)cc1C`, the “hERG current change (%, negative = inhibition) at 10uM” value is given as 10.4%.

For the compound `CCN1CCN(C(=O)Cc2c(C)n(C(=O)c3ccc(Cl)cc3)c3ccc(OC)cc23)CC1.Cl`, the “hERG current change (%, negative = inhibition) at 10uM” value amounted to -38.6%.

For the compound `C[C@]12C(=O)N(c3ccc(Cl)cc3)C(=O)N1[C@@H]1c3ccccc3OC[C@@H]1[C@H]2c1ccccc1`, the “hERG current change (%, negative = inhibition) at 10uM” value came to 8.19%.
